Measurements reported in PubChem BioAssay AID1347056 (Sanford-Burnham Center for Chemical Genomics, 2019).
The campaign covered roughly 360,000 compounds. About 3,600 (1%) were called active.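 The calls were made as follows: active = compounds whose plate-normalised and pattern-corrected inhibition of the luciferase reporter signal at the single screening dose is 50% or more; inactive = the rest.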 Many of the other results were omitted from the sample, so actives are more common in it than they were.

test: inhibitors of TROY-driven NF-kB signaling, primary screen, Q293 LMP1-TROYcd cells, NF-kB luciferase, uHTS (AID 1347056); conditions: Q293 LMP1-TROYcd NF-kB luciferase reporter, 4 h; at 10 µM; active compounds read high

| SMILES | inhibition |
| --- | --- |
| CC(=O)Nc1sc2c(c1C(c1cccc(F)c1)N1CCN(CCO)CC1)CCCC2 (stereo not given) | -6.54% (inactive) |
| CCOc1ccc(/C(O)=C2\C(=O)C(=O)N(c3ccc(OC)cc3)C2c2ccccc2[N+](=O)[O-])cc1 (stereo not given) | 54.8% (active) |
| CCOc1ccc(NS(=O)(=O)c2ccc(Cl)c(C(=O)N(C)Cc3cccnc3)c2)cc1 | -2.69% (inactive) |
| CC(=O)N1CCCc2cc(S(=O)(=O)N3CCCC(C(=O)N4CCN(c5cccc(Cl)c5)CC4)C3)ccc21 (stereo not given) | 54.2% (active) |
| COCCCn1c(-c2cccs2)nc2nc3ccccc3nc21 | 1.22% (inactive) |
| Clc1cccc(N=C2NN=C(c3ccc4c(c3)OCCO4)CS2)c1 | 66.2% (active) |
| N#Cc1cccc(NC(=O)COC(=O)c2ccccc2C(=O)c2ccc(Cl)c([N+](=O)[O-])c2)c1 | 66.1% (active) |
| COc1ccc(Nc2ncnc3ccc(Br)cc23)c(OC)c1 | 84.4% (active) |
| O=C(Cc1ccccc1)N1CCN(S(=O)(=O)c2ccc([N+](=O)[O-])cc2)CC1 | -0.47% (inactive) |
| O=C1/C(=C\c2ccc([N+](=O)[O-])cc2)CS(=O)(=O)C/C1=C/c1ccc([N+](=O)[O-])cc1 | 75% (active) |
| CN1CCN(C(=O)c2ccc(-c3ccc(Br)cc3)o2)CC1 | -59.3% (inactive) |
| Cc1c(NC(=O)CCC2CCCCC2)cc(C(=O)N2CCOCC2)cc1[N+](=O)[O-] | 12.1% (inactive) |
| COc1cc(SC)ccc1C(=O)Nc1nc(C)cs1 | 85.8% (active) |
| O=C(NCc1cccs1)c1cc(-c2ccccn2)nc2ccc(Br)cc12 | -12.5% (inactive) |
| COC(=O)CNC(=O)c1ccc(OC2CCN(C(=O)C3CC3)CC2)cc1 | 2.78% (inactive) |
| COC(=O)c1c(C)[nH]c(C(=O)/C=C/c2ccc(Cl)cc2)c1C | -12.1% (inactive) |
| Cc1cccc(NC(=O)/C=C/c2ccc3c(c2)OCO3)n1 | -33.1% (inactive) |
| CC(C)Cn1c(N)c(C(=O)NCc2cccs2)c2nc3ccccc3nc21 | 51.3% (active) |
| COC(=O)C1=C(N)Oc2cc(C)oc(=O)c2C1c1cccnc1 (stereo not given) | -1.83% (inactive) |
| CCc1ccc(C(CNc2nc(C(F)(F)F)nc3ccccc23)N(C)C)cc1 (stereo not given) | 4.28% (inactive) |
| CCOC(=O)c1c(C)[nH]c2c1-c1ccccc1C(=O)C2=O | 63.1% (active) |
| COc1ccc(-n2nnnc2-c2nc3ccccc3s2)cc1 | 73% (active) |
| CC1=NN(C(=O)CCCc2ccccc2)C(O)(C(F)(F)F)C1 (stereo not given) | 6.41% (inactive) |

| SMILES | inhibition |
| --- | --- |
| CCc1ccccc1NC(=O)CN(c1ccc(OC)cc1OC)S(=O)(=O)c1ccccc1[N+](=O)[O-] | 1.82% (inactive) |
| CC(=O)c1cccc(NC(=S)N2CCN(S(C)(=O)=O)CC2)c1 | -9.61% (inactive) |
| CC1CN(C2CCCCC2)c2nc3c(c(=O)n(C)c(=O)n3C)n2C1 (stereo not given) | -2.69% (inactive) |
| O=C(Nc1ccc(Br)c2cccnc12)c1ccc(Cn2cc([N+](=O)[O-])cn2)o1 | -32.5% (inactive) |
| O=C(Nc1ccc(Cl)cc1)c1cc2nc(C3CC3)cc(C(F)(F)F)n2n1 | -25.1% (inactive) |
| O=C(Nc1cc(C(F)(F)F)ccc1Cl)c1cc2nc3c(c(C(F)(F)F)n2n1)CCCC3 | 79% (active) |
| O=C(Nc1nnc(C2CC2)s1)C1=NN(C2CCS(=O)(=O)C2)C(=O)CC1 (stereo not given) | -9.87% (inactive) |
| C=CCN1CCN(C(=O)CCCc2ccccc2)CC1 | 73.6% (active) |
| CC(NC(=O)c1ccc(S(=O)(=O)Nc2ccccc2)cc1)c1ccc(S(N)(=O)=O)cc1 (stereo not given) | 2.55% (inactive) |
| COCCn1c(C)cc(C2=NNC(=Nc3ccc(F)cc3)SC2)c1C | 56.7% (active) |
| CN1CCN(CCCCOc2cccc3ccccc23)CC1 | -39.4% (inactive) |
| O=C(/C=C/Sc1ncn[nH]1)c1ccc(Cl)cc1 | 66% (active) |
| CCN(CC)C(=O)C1CCC(C)(C(=O)O)C1(C)C (stereo not given) | 7.66% (inactive) |
| Cc1cc(Cl)c(S(=O)(=O)NCC2CCCO2)cc1OCC(N)=O (stereo not given) | -1.29% (inactive) |
| Cc1ccc2oc(=O)c3cnn(CC(=O)N(Cc4ccco4)C4CCCCC4)c3c2c1 | 58.7% (active) |
| CSc1ncccc1C(=O)Nc1nc2ccc(F)cc2s1 | 54.6% (active) |
| Cc1ccc(S(=O)(=O)N(C)CC(=O)OCC(=O)Nc2ccccc2)cc1 | -10.3% (inactive) |
| COc1ccc(C(=O)NC(C)CCc2ccccc2)c(OC)c1 (stereo not given) | -16.4% (inactive) |
| CC1CCCCC1NC(=O)Cn1cnc2c1c(=O)n(C)c(=O)n2C (stereo not given) | -7% (inactive) |
| Cc1csc(NC(=O)CSc2nc(=O)cc(N)n2-c2ccc(F)cc2)n1 | -68.1% (inactive) |
| C=CCn1c(C)cc(C2=NNC(=NCC)SC2)c1C | 88% (active) |
| Cc1cccc(CC(=O)N2CCN=C2SCc2ccc([N+](=O)[O-])cc2)c1 | -7.77% (inactive) |
| COc1ccc(CNS(=O)(=O)c2ccc(-c3cnc(C4CC4)o3)cc2)cc1 | 26% (inactive) |

| SMILES | inhibition |
| --- | --- |
| CCOC(=O)C(=Cc1ccccc1OC)C(=O)OCC | 36.4% (inactive) |
| CC(C)(CNC(=O)CNC(=O)C1CCCCC1)N1CCOCC1 | 6.69% (inactive) |
| O=C(c1cc(COc2c(F)cccc2F)on1)N1CCSCC1 | -17% (inactive) |
| COc1ccc2c(c1)C(SCC(=O)NCc1ccccc1)CC(C)(C)O2 (stereo not given) | -9.24% (inactive) |
| COCCn1c(C)cc(C(=O)COC(=O)CNC(=O)c2ccco2)c1C | -1.63% (inactive) |
| O=C(NCCOc1ccccc1F)Nc1ccc(Br)cc1 | -33.8% (inactive) |
| O=C(N[C@@H](Cc1c[nH]c2ccccc12)C(=O)O)OCC1c2ccccc2-c2ccccc21 | -9.94% (inactive) |
| CCOC(=O)c1cnc(COc2ccccc2Cl)[nH]c1=O | -7.4% (inactive) |
| N/C(=N\OC(=O)Cc1ccc([N+](=O)[O-])cc1)c1ccccn1 | 71.7% (active) |
| CC1CCCN(C(=O)Cn2c(=O)oc3ccccc32)C1 (stereo not given) | -6.27% (inactive) |
| CCCN(CCC)S(=O)(=O)c1cc2c(cc1Br)CCN2C(=O)CC | 22.4% (inactive) |
| COc1cccc(NC(=O)c2ccc3c(SCC(=O)O)c4c(nc3c2)CCCC4)c1 | -30.4% (inactive) |
| CC(=O)c1cccc(NC(=O)C2CCN(C(=O)c3ccccc3Cl)CC2)c1 | 1.66% (inactive) |
| CCOc1ccc(NC(=O)C2CC(=O)N=C(N)S2)cc1 (stereo not given) | 15.3% (inactive) |
| O=C(NCc1ccccc1)c1onc(CSc2ccncc2)c1C(=O)NCc1ccccc1 | -21.8% (inactive) |
| O=C(COC(=O)Cn1[nH]c(=O)c2ccccc2c1=O)Nc1c(Cl)cccc1C(F)(F)F | -7.36% (inactive) |
| COc1ccc(NC(=O)CCCN2C(=O)C(c3ccccc3)Oc3cccnc32)cc1 (stereo not given) | -2.33% (inactive) |
| c1ccc(-c2nnc(SCc3nc4ccccc4[nH]3)o2)cc1 | 57.9% (active) |
| Cc1ccccc1OCCC(=O)Nc1c(C)n(C)n(-c2ccccc2)c1=O | 1.55% (inactive) |
| c1ccc(Cc2c(-c3ccco3)nc3c4ccccc4ccn23)cc1 | 3.44% (inactive) |
| Cc1ccc(C2=NN(C(=O)CSc3nc(N)cc(N)n3)C(c3ccco3)C2)cc1 (stereo not given) | -20.4% (inactive) |
| Cc1ccc(S(=O)(=O)N(CC(=O)Nc2cccc([N+](=O)[O-])c2)Cc2ccc(Cl)cc2)cc1 | 44.3% (inactive) |
| CN1CCN(S(=O)(=O)c2cccc(C(=O)Nc3cccc(S(N)(=O)=O)c3)c2)CC1 | 14.3% (inactive) |

| SMILES | inhibition |
| --- | --- |
| CC(=O)c1ccc(NC(=O)C(C)OC(=O)c2ccc(NS(=O)(=O)c3ccc4[nH]c(=O)[nH]c4c3)cc2)cc1 (stereo not given) | -12.5% (inactive) |
| Cc1cnc(CN(C)C(=O)CC2C(=O)NCCN2Cc2cccc(F)c2F)[nH]1 (stereo not given) | 3.88% (inactive) |
| COc1cccc(CCNC(=O)c2cccc(NC(=O)C3=C(C)OCCS3)c2)c1 | 13.6% (inactive) |
| COc1ccccc1OCCNc1cc(N2CCOCC2)ccc1[N+](=O)[O-] | -25% (inactive) |
| O=C(CN1CCOCC1)Nc1c(Cl)cc(Cl)cc1Cl | -5.43% (inactive) |
| C[C@H](CO)N1C[C@H](C)[C@H](CN(C)C(=O)Nc2ccc3c(c2)OCO3)Oc2ncc(Br)cc2C1=O | 6.4% (inactive) |
| Cc1cc(Cl)c(S(=O)(=O)Nc2ccc3c(c2)OCCO3)cc1OCC(N)=O | 77.5% (active) |
| COC(=O)[C@@H]1C[C@H]2CC[C@H](O)C[C@H]2N1Cc1ccc(N2CCN(C)CC2)cc1 | 4.5% (inactive) |
| CN(Cc1ccc(F)cc1)C(=O)CN1C(=O)c2ccccc2S1(=O)=O | -51.1% (inactive) |
| CC(C)CCN1CCC(C)(NC(=O)c2ccccc2)C1=O (stereo not given) | -0.82% (inactive) |
| Cc1cccc(N2CCN(C(c3ccccc3)c3nnnn3CC3CCCO3)CC2)c1C (stereo not given) | -7.74% (inactive) |
| O=C(Cn1[nH]c(=O)c2ccccc2c1=O)Nc1cccc(-c2nnc3n2CCCCC3)c1 | 18.8% (inactive) |
| COc1ccc(S(=O)(=O)N(C)C[C@H]2Oc3ccc(NS(=O)(=O)c4cccs4)cc3CC(=O)N([C@H](C)CO)C[C@H]2C)cc1 | -24.6% (inactive) |
| Cc1ccnc(NC(=O)C(C)N2C(=O)c3ccccc3C2=O)c1 (stereo not given) | -1.82% (inactive) |
| CCc1ccccc1OCC(=O)Nc1ccc(C)c(S(=O)(=O)N2CCCCCC2)c1 | 3.2% (inactive) |
| CC(=O)c1cccc(-c2cnc3c(NC=O)cc(-c4cccc(C(=O)N(C)C)c4)cn23)c1 | -8.12% (inactive) |
| CCOC(=O)c1c(C)oc2cc(Sc3ccccc3)c(O)c(O)c12 | -45.5% (inactive) |
| Cn1cc(CNC(=O)c2ccc(OC3CCN(Cc4ccccn4)CC3)cc2)cn1 | -10.1% (inactive) |
| O=C(CN(c1cc(C(F)(F)F)ccc1Cl)S(=O)(=O)c1ccccc1)NCc1cccnc1 | 0.66% (inactive) |
| Cn1c(=O)c2cc(S(=O)(=O)NCCC(=O)Nc3ccc(F)cc3F)ccc2n(C)c1=O | -2.05% (inactive) |
| C=CCC1(CC=C)CCCN1C(=O)CC1C(=O)NCCN1Cc1ccccc1OC (stereo not given) | -17.8% (inactive) |
